According to PubChem BioAssay (EPA / NIEHS):
Where “and” joins values, the source holds several entries; their conditions need not be identical. Equal values may be shown once. Results filed as inconclusive are left out. More than one record can exist for a structure, and the calls need not agree. Calls of active or inactive are those of the source. How the source made its calls, unless noted: active means hit-call score of the fitted dose curve at least 0.9, where 1 is the maximum; inactive means score below 0.9.

Legend:
[1] = read-out: Interleukin-8 (IL8), CXCL8 (gene 3576); test: BSK_3C_IL8: BioMAP Diversity Plus: 3C Assay for Interleukin-8 (IL8) Biomarker Activity (AID 2283020); settings: primary human endothelial cells (HUVEC); actives raise or lower the signal
Outline: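 Human vascular endothelial cells (umbilical vein) in the 3C system; IL-8 level detected by ELISA at 24 h post-dose, with DMSO as baseline.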

[2] = read-out: Monokine induced gamma interferon (MIG), CXCL9 (gene 4283); test: BSK_3C_MIG: BioMAP Diversity Plus: 3C Assay for Monokine induced gamma interferon (MIG) Biomarker Activity (AID 2283021); settings: primary human endothelial cells (HUVEC); actives raise or lower the signal
Outline: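 After 24 h of treatment, human umbilical vein endothelial cultures (3C system) had their MIG biomarker level determined by ELISA, with DMSO serving as negative control.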

[3] = target: human Vitamin D Receptor (VDR), VDR (gene 7421) (UniProt P11473); test: ATG_VDR_TRANS: Attagene TRANS-FACTORIAL HepG2 Assay for human Vitamin D Receptor (VDR) (AID 2283022; active means hit-call score of the fitted dose curve at least 0.9, where 1 is the maximum)
Outline: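 HepG2 cells were transiently transfected with GAL4-UAS reporter units and a chimeric VDR-Gal4 construct, then dosed for 24 hours. Reporter mRNA was quantified by RT-PCR, fluorescent labeling, HpaI digestion and capillary electrophoresis; gain of signal analysed vs DMSO.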

[4] = BSK_3C_SRB: Viability Assessment in the BioMAP Diversity Plus: 3C Assay (AID 2283023); settings: primary human endothelial cells (HUVEC);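 further: fitted both ways against DMSO so a hit may be signal rise or drop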
Outline: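 Human umbilical vein endothelial cells in the 3C system, treated 24 h. Total protein measured by 0.1% sulforhodamine B staining after 10% TCA fixation, read at 560 nm; bidirectional fit versus DMSO.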

[5] = read-out: Matrix Metallopeptidase 1 (MMP1), MMP1 (gene 4312); test: BSK_BE3C_MMP1: BioMAP Diversity Plus: BE3C Assay for Matrix Metallopeptidase 1 (MMP1) Biomarker Activity (AID 2283024); settings: primary human bronchial epithelial cells; actives raise or lower the signal
Outline: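 Dose cells, wait 24 h, run MMP1 ELISA; cells are human bronchial epithelial primaries. Both increases and decreases relative to DMSO counted.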

[6] = BSK_3C_Vis: BioMAP Diversity Plus: 3C Assay for Morphology Visualization (AID 2283025); settings: primary human endothelial cells (HUVEC);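 further: fitted both ways so gain or loss versus DMSO counts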
Outline: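 Endothelial cells from human umbilical vein were treated with test chemicals for 24 h and inspected by light microscopy for changes in cell conformation.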

[7] = read-out: Pselectin, SELP (gene 6403); test: BSK_4H_Pselectin: BioMAP Diversity Plus: 4H Assay for Pselectin Biomarker Activity (AID 2283026); settings: primary human endothelial cells (HUVEC); actives raise or lower the signal
Outline: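 Human vascular endothelium from umbilical vein; P-selectin measured by ELISA at 24 h post-dose, with cytotoxicity checked by sulforhodamine B total-protein staining in parallel cultures (0.1% SRB after 10% TCA fixation, read at 560 nm).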

[8] = BSK_4H_SRB: Viability Assessment in the BioMAP Diversity Plus: 4H Assay (AID 2283027); settings: primary human endothelial cells (HUVEC);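 further: cells exposed to compound for 24 h before staining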
Outline: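 Human umbilical vein endothelial cells, 24 h after chemical dosing; total protein measured by 0.1% sulforhodamine B staining after 10% TCA fixation, read at 560 nm. Bidirectional fitting against DMSO.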

[9] = BSK_BE3C_SRB: Viability Assessment in the BioMAP Diversity Plus: BE3C Assay (AID 2283028); settings: primary human bronchial epithelial cells
Outline: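 Human bronchial epithelial primary cells in confluent culture, 24 h after chemical dosing; total protein by 0.1% SRB staining after 10% TCA fixation, read at 560 nm. Bidirectional fitting versus DMSO baseline.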

[10] = read-out: Thrombomodulin, THBD (gene 7056); test: BSK_3C_Thrombomodulin: BioMAP Diversity Plus: 3C Assay for Thrombomodulin Biomarker Activity (AID 2283029); settings: primary human endothelial cells (HUVEC); actives raise or lower the signal
Outline: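 Thrombomodulin ELISA, human primary HUVEC, 24 h post-dose; data fitted in both directions relative to DMSO.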

[11] = read-out: Human Leukocyte Antigen - DR isotype (HLADR), HLA-DRA (gene 3122); test: BSK_BE3C_HLADR: BioMAP Diversity Plus: BE3C Assay for Human Leukocyte Antigen - DR isotype (HLADR) Biomarker Activity (AID 2283032); settings: primary human bronchial epithelial cells; actives raise or lower the signal
Outline: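 Signal came from an ELISA for HLA-DR in human bronchial epithelial primary cells harvested 24 h after treatment; gain- and loss-of-signal fitting used DMSO controls as reference.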

[12] = read-out: Vascular cell adhesion molecule 1 (VCAM1), VCAM1 (gene 7412); test: BSK_4H_VCAM1: BioMAP Diversity Plus: 4H Assay for Vascular cell adhesion molecule 1 (VCAM1) Biomarker Activity (AID 2283033); settings: primary human endothelial cells (HUVEC); actives raise or lower the signal;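 further: cell-surface VCAM-1 protein measured by ELISA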
Outline: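 Endpoint derived from bidirectional fitting against DMSO controls of VCAM-1 ELISA signal in umbilical vein endothelial cells sampled at 24 h following treatment.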

[13] = read-out: Interferon-gamma inducible Protein 10 (IP10), CXCL10 (gene 3627); test: BSK_BE3C_IP10: BioMAP Diversity Plus: BE3C Assay for Interferon-gamma inducible Protein 10 (IP10) Biomarker Activity (AID 2283034); settings: primary human bronchial epithelial cells; actives raise or lower the signal
Outline: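 Using primary human bronchial epithelial cultures, the assay captures IP-10 by ELISA one day (24 h) after exposure. Parallel SRB staining of total protein flags overt cytotoxicity. Fits run bidirectionally relative to DMSO.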

[14] = read-out: Plasminogen activator inhibitor-1 (PAI1), SERPINE1 (gene 5054); test: BSK_BE3C_PAI1: BioMAP Diversity Plus: BE3C Assay for Plasminogen activator inhibitor-1 (PAI1) Biomarker Activity (AID 2283037); settings: primary human bronchial epithelial cells; actives raise or lower the signal
Outline: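 PAI-1 biomarker levels in treated human bronchial epithelial cells are determined by ELISA at 24 h. Both increases and decreases relative to DMSO are fitted.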

[15] = read-out: urokinase plasminogen activator (uPA), PLAU (gene 5328); test: BSK_BE3C_uPA: BioMAP Diversity Plus: BE3C Assay for urokinase plasminogen activator (uPA) Biomarker Activity (AID 2283038); settings: primary human bronchial epithelial cells; actives raise or lower the signal;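 further: uPA protein level quantified by ELISA in cell cultures; uPA read one day after compound addition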
Outline: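 Primary human bronchial epithelial cells, uPA measured by ELISA 24 h after dosing. Bidirectional change relative to DMSO; cytotoxicity checked in parallel cultures by sulforhodamine B total-protein staining.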

[16] = read-out: Urokinase-type plasminogen activator receptor (uPAR), PLAUR (gene 5329); test: BSK_BE3C_uPAR: BioMAP Diversity Plus: BE3C Assay for Urokinase-type plasminogen activator receptor (uPAR) Biomarker Activity (AID 2283039); settings: primary human bronchial epithelial cells; actives raise or lower the signal;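 further: cells exposed to compound for one day before measurement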
Outline: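 A uPAR ELISA serves as the readout, taken 24 h after treating primary human bronchial epithelial cells. Responses in either direction are fitted against DMSO, which defines baseline activity.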

[17] = read-out: Interleukin-6 (IL6), IL6 (gene 3569); test: BSK_CASM3C_IL6: BioMAP Diversity Plus: CASM3C Assay for Interleukin-6 (IL6) Biomarker Activity for (AID 2283040); settings: primary human coronary artery smooth muscle cells; actives raise or lower the signal
[18] = read-out: Vascular endothelial growth factor receptor 2 (Homo sapiens) (UniProt P35968); test: BSK_4H_VEGFRII: BioMAP Diversity Plus: 4H Assay for Vascular endothelial growth factor receptor 2 (VEGFR2) Biomarker Activity (AID 2283031); settings: primary human endothelial cells (HUVEC); actives raise or lower the signal
Outline: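 Primary human umbilical vein endothelial cells (4H system), 24 h exposure; cell-surface VEGFR2 measured by ELISA. Bidirectional fitting versus DMSO; cytotoxicity checked in parallel by SRB total-protein staining.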

[19] = read-out: Monokine induced gamma interferon (MIG), CXCL9 (gene 4283); test: BSK_BE3C_MIG: BioMAP Diversity Plus: BE3C Assay for Monokine induced gamma interferon (MIG) Biomarker Activity (AID 2283035); settings: primary human bronchial epithelial cells; actives raise or lower the signal;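 further: MIG protein measured by ELISA in BE3C cultures after 24 h of dosing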
Outline: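 Primary human bronchial epithelial cells treated for 24 h; MIG levels measured by ELISA, fitted bidirectionally versus DMSO. Parallel SRB total-protein staining assessed cytotoxicity.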

[20] = read-out: Urokinase-type plasminogen activator receptor (uPAR), PLAUR (gene 5329); test: BSK_4H_uPAR: BioMAP Diversity Plus: 4H Assay for Urokinase-type plasminogen activator receptor (uPAR) Biomarker Activity (AID 2283030); settings: primary human endothelial cells (HUVEC); actives raise or lower the signal
Outline: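 Human umbilical vein endothelial cells in the 4H system, 24 h after chemical dosing. Cell-surface uPAR measured by ELISA, fitted in both directions versus DMSO; cytotoxicity checked by SRB total protein in parallel cultures.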

Sequence of human Vitamin D Receptor (VDR), VDR (gene 7421) (P11473 whole entry, looked up, the tested form may be a part): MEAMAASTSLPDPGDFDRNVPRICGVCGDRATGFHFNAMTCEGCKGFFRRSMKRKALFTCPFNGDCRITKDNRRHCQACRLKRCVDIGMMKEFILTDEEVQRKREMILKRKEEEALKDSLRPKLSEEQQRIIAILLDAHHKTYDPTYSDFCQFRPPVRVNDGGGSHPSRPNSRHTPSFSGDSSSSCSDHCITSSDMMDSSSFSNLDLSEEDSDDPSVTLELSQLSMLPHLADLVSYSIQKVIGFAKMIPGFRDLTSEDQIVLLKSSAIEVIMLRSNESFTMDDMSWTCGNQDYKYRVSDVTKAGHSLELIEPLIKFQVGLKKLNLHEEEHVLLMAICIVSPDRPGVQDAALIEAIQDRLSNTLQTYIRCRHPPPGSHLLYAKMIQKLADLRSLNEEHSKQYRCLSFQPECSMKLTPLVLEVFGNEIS

In the case of Brc1nc2ccccc2s1, the outcome [1] is reported as “inactive”, the outcome [2] is reported as “inactive” and the outcome [3] is reported as “inactive”. The outcome [4] was “inactive”, the outcome [5] was “inactive” and the outcome [6] was “inactive”. The outcome [7] was “inactive”, the outcome [8] was “inactive” and the outcome [9] was “inactive”. The outcome [10] was “inactive”, the outcome [11] was “inactive” and the outcome [12] was “inactive”. The outcome [13] was “inactive”, the outcome [14] was “inactive” and the outcome [15] was “inactive”. The outcome [16] was “inactive” and the outcome [17] was “inactive”.
For FC(F)(F)C(F)(F)C(F)(F)C(F)(F)C(F)(F)C(F)(F)C(F)(F)CCI, the outcome [1] was “inactive”, the outcome [2] was “inactive” and the outcome [3] was “inactive”. The outcome [4] was “inactive”, the outcome [5] was “inactive” and the outcome [7] was “inactive”. For the same molecule, the outcome [8] was “inactive”, the outcome [9] was “inactive” and the outcome [18] was “inactive”. For the same molecule, the outcome [11] was “inactive”, the outcome [12] was “inactive” and the outcome [13] was “inactive”. For the same molecule, the outcome [19] was “inactive”, the outcome [14] was “inactive” and the outcome [15] was “inactive”. The outcome [16] was “inactive” and the outcome [17] was “inactive”.
For NCC(F)(F)C(F)(F)C(F)(F)C(F)(F)C(F)(F)C(F)(F)C(F)(F)C(F)(F)F, the outcome [1] was “inactive”, the outcome [2] was “inactive” and the outcome [3] was “inactive”. For the same molecule, the outcome [4] was “inactive”, the outcome [5] was “inactive” and the outcome [7] was “inactive”. The outcome [8] was “inactive”, the outcome [9] was “inactive” and the outcome [10] was “inactive”. The outcome [20] was “inactive”, the outcome [18] was “inactive” and the outcome [11] was “inactive”. The outcome [13] was “inactive”, the outcome [14] was “inactive” and the outcome [15] was “inactive”. The outcome [16] was “inactive” and the outcome [17] was “inactive”.
For CC1=CC2C3C=CC(C3)C2C1C (stereo not drawn), the outcome [1] was “inactive”, the outcome [2] was “inactive” and the outcome [3] was “inactive”. The outcome [4] was “inactive”, the outcome [5] was “inactive” and the outcome [6] was “inactive”. For the same molecule, the outcome [7] was “inactive”, the outcome [8] was “inactive” and the outcome [9] was “inactive”. The outcome [10] was “inactive”, the outcome [18] was “inactive” and the outcome [11] was “inactive”. The outcome [13] was “inactive”, the outcome [14] was “inactive” and the outcome [15] was “inactive”. The outcome [16] was “inactive” and the outcome [17] was “inactive”.
In the case of O=C(Cl)C(F)(F)C(F)(F)C(F)(F)C(F)(F)C(F)(F)C(F)(F)F, the AC50 [1] is reported as 27 µM (active), the outcome [1] is reported as “inactive” and the outcome [2] is reported as “inactive”. For the same molecule, the outcome [3] was “inactive”, the outcome [4] was “inactive” and the AC50 [5] was 29.3 µM (active) and 30 µM (active). The outcome [5] was “inactive”, the outcome [7] was “inactive” and the outcome [8] was “inactive”. For the same molecule, the outcome [9] was “inactive”, the outcome [11] was “inactive” and the outcome [12] was “inactive”. The outcome [13] was “inactive”, the outcome [14] was “inactive” and the outcome [15] was “inactive”. The outcome [16] was “inactive” and the outcome [17] was “inactive”.
For OCC(F)(F)C(F)(F)C(F)(F)C(F)(F)C(F)(F)C(F)(F)CO, the outcome [1] was “inactive”, the outcome [2] was “inactive” and the outcome [3] was “inactive”. For the same molecule, the outcome [4] was “inactive”, the outcome [5] was “inactive” and the outcome [7] was “inactive”. For the same molecule, the outcome [8] was “inactive”, the outcome [9] was “inactive” and the outcome [11] was “inactive”. The outcome [13] was “inactive”, the outcome [14] was “inactive” and the outcome [15] was “inactive”. For the same molecule, the outcome [16] was “inactive” and the outcome [17] was “inactive”.
With O=C(c1ccccc1)c1ccc(O)cc1O the outcome [1] was “inactive”, the outcome [2] was “inactive” and the outcome [4] was “inactive”. The outcome [5] was “inactive”, the outcome [6] was “inactive” and the outcome [7] was “inactive”. For the same molecule, the outcome [8] was “inactive”, the outcome [9] was “inactive” and the outcome [11] was “inactive”. For the same molecule, the outcome [13] was “inactive”, the outcome [14] was “inactive” and the outcome [15] was “inactive”. For the same molecule, the outcome [16] was “inactive” and the outcome [17] was “inactive”.
